# Values joined by “and” are separate entries in the source; they are usually repeats but may differ in a detail not shown here. Equal values may be shown once. Where a name gives a salt, the structure may show the parent alone. Hit rate of the full screen: of about 5,800 compounds, about 620 (11%) showed activity. The sample as a whole holds a higher share of actives than the screen did. Unmarked numbers belong to inactive results.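 The calls were made as follows: active = score above a cut-off or among the top three wells of a plate; in these data no inactive exceeds 0.85.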
# Tested on: primary human hepatic stellate cells (donor 1)
# Assay: scaled lipid accumulation score (0 = DMSO-like, 1 = nortriptyline-like); higher = stronger HSC inactivation (lipid re-accumulation), active = hit call of the paper
# Settings: 48 h
# [1] = library stock concentration: 1 mM
# [2] = library stock concentration: 10 mM
# [3] = library stock concentration: 3.33 mM
# [4] = library stock concentration: 2 mM
# [5] = library stock concentration: 5.1 mM
structure (smiles),measurement,setting,value
C=C1[C@H]2C[C@@]3([C@@H]1O)[C@@H](C[C@@H]2O)[C@]12[C@@H]4C[C@H]3[C@H]1N(CC)C[C@]4(C)CC[C@@H]2O [Napelline],scaled lipid accumulation score,,≤ 0
NCCC(O)C(=O)NC1CC(N)C(OC2OC(CN)C(O)[C@H](O)[C@@H]2N)[C@H](OC2O[C@H](CO)[C@@H](O)[C@@H]2O)[C@@H]1O (stereo partly drawn) [Butirosin disulfate salt],scaled lipid accumulation score,,0.015
COc1ccc(/C=C\c2cc(OC)cc(OC)c2)cc1 [cis-trismethoxy Resveratrol],scaled lipid accumulation score,[1],0.097
N[C@]1(C(=O)O)CC[C@H](C(=O)O)C1,scaled lipid accumulation score,[2],0.035
C[C@@H]1O[C@@H](O[C@H]2C[C@@H](O)[C@]3(CO)[C@H]4[C@H](O)C[C@]5(C)[C@@H](C6=CC(=O)OC6)CC[C@]5(O)[C@@H]4CC[C@]3(O)C2)[C@H](O)[C@H](O)[C@H]1O.O.O.O.O.O.O.O.O [Strophantine octahydrate],scaled lipid accumulation score,,1.02 (active)
C[C@H]1O[C@@H](O[C@@H]2C[C@H](O)[C@]3(CO)[C@H]4[C@H](O)C[C@]5(C)[C@H](C6=CC(=O)OC6)CC[C@]5(O)[C@@H]4CC[C@]3(O)C2)[C@@H](O)[C@H](O)[C@H]1O.O.O.O.O.O.O.O.O [Ouabain],scaled lipid accumulation score,[3],1.05 (active)
same,scaled lipid accumulation score,[2],1.06 (active)
CCCCC/C=C\C/C=C\C/C=C\C/C=C\CCCC(=O)Nc1ccc2c(C)cc(=O)oc2c1 [AMC Arachidonoyl Amide],scaled lipid accumulation score,[1],0.06
C/C=C1\C[C@@H](C)[C@](O)(CO)C(=O)OCC2=CCN3CC[C@@H](OC1=O)[C@@H]23 [Retrorsine],scaled lipid accumulation score,,≤ 0
COc1c(C[C@@H](C)OC(=O)Oc2ccc(O)cc2)c2c3c(C[C@@H](C)OC(=O)c4ccccc4)c(OC)c(=O)c4c(O)cc(OC)c(c5c(OC)cc(O)c(c1=O)c52)c43 [Calphostin C],scaled lipid accumulation score,library stock concentration: 600 uM,0.094
C=C[C@]12CN(C)[C@@H]3[C@H]4CO[C@H](C[C@H]41)[C@]1(C(=O)Nc4ccccc41)[C@@H]32 [Gelsemine],scaled lipid accumulation score,,≤ 0
C=CCc1ccccc1OCC(O)CNC1(C)CCC(C(C)(C)NC(=O)CBr)CC1 (stereo not drawn) [Bromoacetyl alprenolol menthane],scaled lipid accumulation score,[2],≤ 0
CO[C@@H]1C[C@@H](C[C@H]2CC[C@H](C)[C@H]([C@@H](C)C(=O)O)O2)O[C@]2(O[C@](C)([C@H]3CC[C@@](C)([C@@H]4O[C@@H]([C@H]5O[C@@](O)(CO)[C@H](C)C[C@@H]5C)C[C@@H]4C)O3)C[C@H]2C)[C@@H]1C [Nigericin],scaled lipid accumulation score,library stock concentration: 6.9 mM,0.535
CO[C@H]1CC[C@@H](O[C@H]2C[C@H]([C@]3(C)CC[C@]4(C[C@H](O)[C@@H](C)[C@@H]([C@@H](C)/C=C(\C)C(=O)[C@H](C)C[C@H](C)C(=O)O)O4)O3)O[C@]3(O[C@@H]([C@H]4O[C@@](O)(CO)[C@H](C)C[C@@H]4C)C[C@@H]3C)[C@@H]2C)O[C@@H]1C [Nanchangmycin],scaled lipid accumulation score,[3],1.27 (active)
same,scaled lipid accumulation score,[2],0.663
NC(Cc1cc(O)c(O)cc1O)C(=O)O (racemic) [6-Hydroxy-DL-DOPA],scaled lipid accumulation score,[2],≤ -0.07
C[C@]12CC[C@H](O)C[C@H]1CC[C@@H]1[C@@H]2CC[C@]2(C)[C@@H](C3=CC(=O)OC3)CC[C@]12O [Digitoxigenin],scaled lipid accumulation score,,0.936 (active)
C[C@@H]1O[C@@H](O[C@H]2CC[C@]3(C=O)[C@H]4CC[C@]5(C)[C@@H](C6=CC(=O)OC6)CC[C@]5(O)[C@@H]4CC[C@]3(O)C2)[C@H](O)[C@H](O)[C@H]1O [Convallatoxin],scaled lipid accumulation score,[2],0.656
CC(=O)[C@H]1CC[C@H]2[C@@H]3CC[C@H]4C[C@H](O)CC[C@]4(C)[C@H]3CC[C@]12C [5alpha-Pregnan-3alpha-ol-20-one],scaled lipid accumulation score,[2],≤ 0
C[C@]12CC[C@@H](O)C[C@H]1CC[C@@H]1[C@@H]2CC[C@]2(C)C(=O)CC[C@@H]12 [3-alpha-Hydroxy-5-beta-androstan-17-one],scaled lipid accumulation score,,≤ 0
C[C@H]1CC[C@]2(NC1)O[C@H]1C[C@H]3[C@@H]4CC[C@H]5C[C@@H](O[C@@H]6O[C@H](CO)[C@H](O[C@@H]7O[C@H](CO)[C@@H](O)[C@H](O[C@@H]8OC[C@@H](O)[C@H](O)[C@H]8O)[C@H]7O[C@@H]7O[C@H](CO)[C@@H](O)[C@H](O)[C@H]7O)[C@H](O)[C@H]6O)CC[C@]5(C)[C@H]4CC[C@]3(C)[C@H]1[C@@H]2C [Tomatine],scaled lipid accumulation score,,0.319
CO[C@H]1[C@H](O)[C@@H](O[C@H]2CC[C@]3(C=O)C4CC[C@]5(C)[C@@H](C6=CC(=O)OC6)CC[C@]5(O)C4CC[C@@H]3C2)O[C@@H](C)[C@@H]1O (stereo partly drawn) [Peruvoside],scaled lipid accumulation score,[2],0.873 (active)
C[C@]12CC[C@@H](O)C[C@@H]1CC[C@@H]1[C@@H]2CC[C@]2(C)C(=O)CC[C@@H]12 [Androsterone],scaled lipid accumulation score,,0.083
C[C@]12CC[C@H](O)C[C@@H]1CC[C@@H]1[C@@H]2CC[C@]2(C)C(=O)CC[C@@H]12 [Epiandrosterone],scaled lipid accumulation score,,0.082
same,scaled lipid accumulation score,[3],≤ 0
same,scaled lipid accumulation score,[2],≤ 0
C[C@]12CC[C@H](O)C[C@H]1CC[C@@H]1[C@@H]2C[C@@H](O)[C@]2(C)[C@@H](C3=CC(=O)OC3)CC[C@]12O [Digoxigenin],scaled lipid accumulation score,,0.991 (active)
CC(=O)O[C@H]1C[C@H](O[C@H]2[C@@H](O)C[C@H](O[C@H]3[C@@H](O)C[C@H](O[C@H]4CC[C@@]5(C)[C@H](CC[C@@H]6[C@@H]5C[C@@H](O)[C@]5(C)[C@@H](C7=CC(=O)OC7)CC[C@]65O)C4)O[C@@H]3C)O[C@@H]2C)O[C@H](C)[C@H]1O[C@@H]1O[C@H](CO)[C@@H](O)[C@H](O)[C@H]1O [Lanatoside c],scaled lipid accumulation score,[4],0.894 (active)
same,scaled lipid accumulation score,[2],0.892 (active)
CC(=O)O[C@H]1C[C@H](O[C@H]2[C@@H](O)C[C@H](O[C@H]3[C@@H](O)C[C@H](O[C@H]4CC[C@@]5(C)[C@H](CC[C@@H]6[C@@H]5C[C@@H](O)[C@]5(C)[C@@H](C7=CC(=O)OC7)CC[C@]65O)C4)O[C@@H]3C)O[C@@H]2C)O[C@H](C)[C@H]1O[C@@H]1O[C@H](CO)[C@@H](O)[C@H](O)[C@H]1O [Lanatoside C],scaled lipid accumulation score,,1.08 (active)
CCCCCCCC/C=C\CCCCCCCC(=O)OC[C@@H](COP(O)(O)=S)OC,scaled lipid accumulation score,[1],0.084
NC(=NN=Cc1ccc(-c2cccc([N+](=O)[O-])c2)o1)N[N+](=O)[O-] [ERK Inhibitor III],scaled lipid accumulation score,[3],≤ 0
Cn1c2c(c3ccccc31)CCNCC2,scaled lipid accumulation score,[2],0.326
COc1cccc(C2(O)CCCCC2CN(C)C)c1 (stereo not drawn) [Tramadol HCl],scaled lipid accumulation score,library stock concentration: 7.6 mM,≤ 0
COc1cccc(C2(O)CCCCC2CN(C)C)c1 (stereo not drawn) [Tramadol hydrochloride],scaled lipid accumulation score,library stock concentration: 6.7 mM,≤ 0
COc1cccc(C2(O)CCCCC2CN(C)C)c1 (stereo not drawn) [Tramadol],scaled lipid accumulation score,[2],0.009
COc1ccc(CCN)cc1OC [Homoveratrylamine],scaled lipid accumulation score,[2],0.046
C=CCN1C[C@H](C(=O)N(CCCN(C)C)C(=O)NCC)C[C@@H]2c3cccc4[nH]cc(c34)C[C@H]21 [Cabergoline],scaled lipid accumulation score,library stock concentration: 4.4 mM,0.368
CCN1C[C@]2(COC)CC[C@H](O)[C@@]34C5C[C@@H]6[C@@H](OC)C[C@](O)(C(CC23)C14)C5[C@H]6OC(C)=O (stereo partly drawn) [Condelphine],scaled lipid accumulation score,,≤ 0
COc1cc2c(c(OC)c1OC)-c1ccc(O)c(=O)cc1[C@@H](N)CC2 [Trimethylcolchicinic acid],scaled lipid accumulation score,,0.074
O=C(NC(COc1ccc2[nH]c(=O)[nH]c2c1)c1ccccc1)c1cccn(Cc2ccc(F)c(F)c2)c1=O (stereo not drawn),scaled lipid accumulation score,library stock concentration: 80 uM,≤ 0
same,scaled lipid accumulation score,library stock concentration: 400 uM,≤ 0
same,scaled lipid accumulation score,[4],≤ 0
same,scaled lipid accumulation score,[2],≤ 0
COc1cc([C@@H]2c3cc4c(cc3[C@H](O)[C@H]3COC(=O)[C@H]23)OCO4)cc(OC)c1OC [Podophyllotoxin],scaled lipid accumulation score,,≤ 0
same,scaled lipid accumulation score,[2],0.288
COc1cc([C@@H]2c3cc4c(cc3[C@H](O)[C@H]3COC(=O)[C@H]23)OCO4)cc(OC)c1OC [Podofilox],scaled lipid accumulation score,library stock concentration: 4.8 mM,0.201
same,scaled lipid accumulation score,[2],0.419
C/C=C(\C)C(=O)N[C@@H](c1ccccc1)[C@@H](O)C(=O)O[C@H]1C[C@@]2(O)[C@@H](OC(=O)c3ccccc3)[C@@H]3[C@]4(OC(C)=O)CO[C@@H]4C[C@H](O)[C@@]3(C)C(=O)[C@H](OC(C)=O)C(=C1C)C2(C)C [Cephalomannine],scaled lipid accumulation score,[3],≤ 0
same,scaled lipid accumulation score,[2],≤ 0
O=C(CCCN1CCC2(CC1)C(=O)NCN2c1ccccc1)c1ccc(F)cc1 [Spiperone] [listing 1 of 2 here],scaled lipid accumulation score,[5],0.939 (active)
O=C(NCCN1CCC2(CC1)C(=O)NCN2c1ccccc1)c1ccc2ccccc2c1,scaled lipid accumulation score,[1],≤ 0
O=C(CCCN1CCC2(CC1)C(=O)N(Cc1cccc(F)c1)CN2c1ccccc1)c1ccc(F)cc1.O=C(O)/C=C\C(=O)O [3'-Fluorobenzylspiperone maleate],scaled lipid accumulation score,[2],0.967 (active)
O=C(CCCN1CCC2(CC1)C(=O)NCN2c1ccccc1)c1ccc(F)cc1 [Spiperone hydrochloride],scaled lipid accumulation score,[2],0.74 and 0.784
O=C(CCCN1CCC2(CC1)C(=O)NCN2c1ccccc1)c1ccc(F)cc1 [Spiperone] [listing 2 of 2 here],scaled lipid accumulation score,,0.119
same,scaled lipid accumulation score,[5],0.399
same,scaled lipid accumulation score,[2],≤ 0
CC(N)c1cccc(Cl)c1Cl (stereo not drawn),scaled lipid accumulation score,[2],0.208

# Reference: the supplement of paper PMC9135407
